Experimental data taken from PubChem BioAssay.
Activity calls are given as the source filed them.

Legend:
[1] = system: Plasmodium falciparum Sir2 (PF13_0152, Sir2A); assay: pfSir2 binders on small-molecule microarrays, primary screen, biochemical, small-molecule microarray, 635 nm fluorescence (AID 1098); conditions: small-molecule microarray binding, fluorescence 635 nm; higher = more signal;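 further: score merges spot fluorescence intensity with its signal-to-noise ratio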
[2] = small-molecule microarray binders of probe aDKK1, primary screen, biochemical, biotinylated probe, 635/667 nm fluorescence (AID 1099); conditions: higher = more signal;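 further: score merges 667nm spot fluorescence with signal to noise across triplicate slides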
[3] = small-molecule microarray binders of probe aCHRDL2, primary screen, biochemical, biotinylated probe, 635/667 nm fluorescence (AID 1100); conditions: higher = more signal
[4] = splicing luciferase reporter signal modulators, primary screen, spliceosome inhibition project, cell-based, HEK293, splice +/- reporter (AID 1101); conditions: luminescence, 24 h, higher = more signal, called active from +8 up or from −8 down;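 further: HEK293 cells carrying a splicing-competent luciferase reporter gene; test concentration not given here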
[5] = molecular target: Fibroblast growth factor 10 (Homo sapiens) (UniProt O15520); assay: FGF10 binders on small-molecule microarrays, primary screen, biochemical, small-molecule microarray, 635 nm fluorescence (AID 1102); conditions: FGF10 binding, fluorescence 635 nm, higher = more signal
Chain of Fibroblast growth factor 10 (Homo sapiens) (O15520 whole entry, looked up): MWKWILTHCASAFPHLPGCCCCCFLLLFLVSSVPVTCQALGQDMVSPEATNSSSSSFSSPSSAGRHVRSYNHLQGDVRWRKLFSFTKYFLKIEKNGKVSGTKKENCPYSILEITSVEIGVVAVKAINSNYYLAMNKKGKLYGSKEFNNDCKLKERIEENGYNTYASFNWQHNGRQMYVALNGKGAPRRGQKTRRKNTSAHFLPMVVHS

[6] = system: glycogen synthase kinase-3 (GSK3A per assay name; protocol says GSK3B); assay: GSK3 binders on small-molecule microarrays, primary screen, biochemical, small-molecule microarray, 635 nm fluorescence, GSK3A (AID 1103); conditions: small-molecule microarray binding, fluorescence 635 nm; higher = more signal; further: the record names both GSK3A and GSK3B
[7] = molecular target: Epidermal growth factor receptor (Homo sapiens) (UniProt P00533); assay: EGFR binders on small-molecule microarrays, primary screen, biochemical, small-molecule microarray, 635 nm fluorescence (AID 1104); conditions: EGFR binding, higher = more signal;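 further: score merges 667 nm emission intensity with spot signal to noise over triplicate slides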
Chain of Epidermal growth factor receptor (Homo sapiens) (P00533 whole entry, looked up): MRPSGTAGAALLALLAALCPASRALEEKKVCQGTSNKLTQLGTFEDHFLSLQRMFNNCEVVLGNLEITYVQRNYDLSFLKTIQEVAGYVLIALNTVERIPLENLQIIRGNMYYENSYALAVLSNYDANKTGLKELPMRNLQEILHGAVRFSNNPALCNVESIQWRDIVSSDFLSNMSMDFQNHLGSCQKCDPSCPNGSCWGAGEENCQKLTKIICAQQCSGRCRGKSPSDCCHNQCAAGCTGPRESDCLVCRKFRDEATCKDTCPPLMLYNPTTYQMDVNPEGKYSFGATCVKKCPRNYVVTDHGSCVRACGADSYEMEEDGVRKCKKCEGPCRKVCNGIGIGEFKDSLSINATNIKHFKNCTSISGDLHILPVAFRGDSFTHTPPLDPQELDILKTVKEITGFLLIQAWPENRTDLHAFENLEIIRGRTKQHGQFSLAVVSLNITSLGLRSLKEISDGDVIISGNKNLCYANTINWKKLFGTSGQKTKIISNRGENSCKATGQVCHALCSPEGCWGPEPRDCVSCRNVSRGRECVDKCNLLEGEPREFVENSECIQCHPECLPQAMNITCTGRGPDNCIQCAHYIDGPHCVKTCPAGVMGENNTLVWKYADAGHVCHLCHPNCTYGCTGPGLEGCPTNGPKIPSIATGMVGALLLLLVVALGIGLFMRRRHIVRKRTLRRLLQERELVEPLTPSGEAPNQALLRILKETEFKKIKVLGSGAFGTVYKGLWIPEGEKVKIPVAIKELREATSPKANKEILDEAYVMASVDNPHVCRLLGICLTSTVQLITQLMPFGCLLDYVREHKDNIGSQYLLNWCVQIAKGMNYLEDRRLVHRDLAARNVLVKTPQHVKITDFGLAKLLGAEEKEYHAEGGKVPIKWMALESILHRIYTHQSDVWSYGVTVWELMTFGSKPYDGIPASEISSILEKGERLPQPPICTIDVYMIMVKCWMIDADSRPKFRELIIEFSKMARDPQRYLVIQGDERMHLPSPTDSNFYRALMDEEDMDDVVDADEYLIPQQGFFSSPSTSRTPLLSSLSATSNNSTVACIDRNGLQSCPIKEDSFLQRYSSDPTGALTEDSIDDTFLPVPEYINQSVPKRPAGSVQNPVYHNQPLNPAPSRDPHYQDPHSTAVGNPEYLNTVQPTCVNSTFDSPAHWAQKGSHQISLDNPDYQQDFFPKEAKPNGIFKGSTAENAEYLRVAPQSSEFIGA

[8] = molecular target: Follistatin-related protein 3 (Homo sapiens) (UniProt O95633); assay: FSTL3 binders on small-molecule microarrays, primary screen, biochemical, small-molecule microarray, 635 nm fluorescence (AID 1105); conditions: FSTL3 binding, higher = more signal;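 further: score merges emission near 667 nm and signal to noise per printed spot across three slides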
Chain of Follistatin-related protein 3 (Homo sapiens) (O95633 whole entry, looked up): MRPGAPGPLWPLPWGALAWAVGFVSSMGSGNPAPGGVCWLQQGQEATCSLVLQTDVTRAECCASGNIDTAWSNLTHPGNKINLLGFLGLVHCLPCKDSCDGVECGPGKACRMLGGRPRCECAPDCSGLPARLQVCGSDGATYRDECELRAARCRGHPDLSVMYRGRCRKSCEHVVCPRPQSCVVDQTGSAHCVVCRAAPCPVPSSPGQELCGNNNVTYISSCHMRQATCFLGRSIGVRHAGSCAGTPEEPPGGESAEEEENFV

[9] = molecular target: Dickkopf-related protein 1 (Homo sapiens) (UniProt O94907); assay: DKK1 binders on small-molecule microarrays, primary screen, biochemical, small-molecule microarray, 635 nm fluorescence scan (AID 1106); conditions: DKK1 binding, higher = more signal;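 further: score merges emission near 667 nm with signal to noise over three replicate slides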
Chain of Dickkopf-related protein 1 (Homo sapiens) (O94907 whole entry, looked up): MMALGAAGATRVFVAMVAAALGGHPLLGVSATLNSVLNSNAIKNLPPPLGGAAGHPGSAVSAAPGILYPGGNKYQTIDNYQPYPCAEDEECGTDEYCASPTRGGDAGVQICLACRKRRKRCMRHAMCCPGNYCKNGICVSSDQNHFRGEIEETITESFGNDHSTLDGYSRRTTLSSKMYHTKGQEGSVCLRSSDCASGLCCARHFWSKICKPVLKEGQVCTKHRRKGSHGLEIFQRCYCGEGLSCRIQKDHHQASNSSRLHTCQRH

[10] = system: Inhibin beta A chain (activin A); assay: INHBA (activin A) binders on microarrays, primary screen, biochemical, small-molecule microarray, 635 nm fluorescence scan (AID 1107); conditions: small-molecule microarray binding, higher = more signal;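 further: mouse activin A protein probed at 4.33 µg/mL on printed slides; score merges bound-protein fluorescence near 667 nm with spot signal-to-noise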
[11] = system: Human papillomavirus type 1a protein E7 (residues 44-93); assay: HPV1a E7 fragment binders on microarrays, primary screen, biochemical, small-molecule microarray, residues 44-93, 635 nm fluorescence (AID 1108); conditions: small-molecule microarray binding, fluorescence 635 nm; higher = more signal;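 further: E7 fragment applied at 1 µg/mL in TBST for 1 h at 4 C; score combines spot fluorescence with its signal to noise ratio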
[12] = modulators of HCV replicon luciferase signal, primary screen, HCV replication inhibitor project, Huh7 cells, luciferase reporter (AID 1109); conditions: 48 h, higher = more signal;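 further: huh7 hepatoma cells harbouring a luciferase neomycin HCV replicon reporter; luciferase luminescence as measure of HCV replicon replication; test concentration not given here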
[13] = molecular target: Left-right determination factor 2 (Homo sapiens) (UniProt O00292); assay: LEFTY2 binders on small-molecule microarrays, primary screen, biochemical, small-molecule microarray, 635 nm fluorescence scan (AID 1110); conditions: LEFTY2 binding, higher = more signal
Chain of Left-right determination factor 2 (Homo sapiens) (O00292 whole entry, looked up): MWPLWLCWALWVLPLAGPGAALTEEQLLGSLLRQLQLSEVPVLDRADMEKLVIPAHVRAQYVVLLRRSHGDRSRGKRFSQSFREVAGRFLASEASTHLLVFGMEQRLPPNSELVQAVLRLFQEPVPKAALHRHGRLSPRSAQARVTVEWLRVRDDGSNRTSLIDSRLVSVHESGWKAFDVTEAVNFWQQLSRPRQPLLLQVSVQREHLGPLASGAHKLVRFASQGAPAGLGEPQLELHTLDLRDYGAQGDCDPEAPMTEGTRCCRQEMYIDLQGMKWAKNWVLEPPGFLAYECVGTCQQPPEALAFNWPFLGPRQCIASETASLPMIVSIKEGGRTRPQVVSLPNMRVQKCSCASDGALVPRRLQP

[14] = molecular target: Calmodulin-1 (Homo sapiens) (UniProt P0DP23); assay: CALM1 binders on microarrays, EGTA buffer, profiling panel, biochemical, small-molecule microarray, Cy5-labelled CALM1 (AID 1111); conditions: Cy5-CALM1 binding fluorescence, higher = more signal;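 further: labelled calmodulin applied in Tris saline Tween buffer holding calcium plus EGTA and DTT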
[15] = molecular target: Calmodulin-1 (Homo sapiens) (UniProt P0DP23); assay: calcium-bound CALM1 binders on microarrays, profiling panel, artefact control for SMM control-protein annotation, biochemical, small-molecule microarray, Cy5-labelled CALM1, plus calcium (AID 1112); conditions: Cy5-CALM1 binding fluorescence, higher = more signal;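 further: score merges spot fluorescence with signal to noise from triplicate slides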
[16] = small-molecule microarray binders of probe aWnt5a, primary screen, biochemical, biotinylated probe, 635/667 nm fluorescence (AID 1113); conditions: higher = more signal;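 further: score merges 667 nm fluorescence intensity with signal-to-noise per printed feature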
[17] = small-molecule microarray binders of probe aShh, primary screen, biochemical, biotinylated probe, 635/667 nm fluorescence (AID 1114); conditions: higher = more signal;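 further: probe is biotin-labelled aShh protein from a stem cell growth factor screen; measures binding of labelled protein to compounds printed on the slide; score merges feature fluorescence at 667 nm with signal-to-noise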
[18] = small-molecule microarray binders of probe aNog, primary screen, biochemical, biotinylated probe, 635/667 nm fluorescence (AID 1115); conditions: higher = more signal;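 further: probe is biotinylated aNog protein used at 0.15 µg/mL for 1 h at 4 C; z-score combines 667 nm fluorescence of each spot with its signal to noise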
[19] = molecular target: Torsin-1A-interacting protein 1 (Homo sapiens) (UniProt Q5JTV8); assay: LAP1 binders from COS7 cell lysate, primary screen, small-molecule microarray, 635/667 nm fluorescence (AID 1116); conditions: COS7-hLAP1 lysate binding, 635 nm fluorescence, higher = more signal
Chain of Torsin-1A-interacting protein 1 (Homo sapiens) (Q5JTV8 whole entry, looked up): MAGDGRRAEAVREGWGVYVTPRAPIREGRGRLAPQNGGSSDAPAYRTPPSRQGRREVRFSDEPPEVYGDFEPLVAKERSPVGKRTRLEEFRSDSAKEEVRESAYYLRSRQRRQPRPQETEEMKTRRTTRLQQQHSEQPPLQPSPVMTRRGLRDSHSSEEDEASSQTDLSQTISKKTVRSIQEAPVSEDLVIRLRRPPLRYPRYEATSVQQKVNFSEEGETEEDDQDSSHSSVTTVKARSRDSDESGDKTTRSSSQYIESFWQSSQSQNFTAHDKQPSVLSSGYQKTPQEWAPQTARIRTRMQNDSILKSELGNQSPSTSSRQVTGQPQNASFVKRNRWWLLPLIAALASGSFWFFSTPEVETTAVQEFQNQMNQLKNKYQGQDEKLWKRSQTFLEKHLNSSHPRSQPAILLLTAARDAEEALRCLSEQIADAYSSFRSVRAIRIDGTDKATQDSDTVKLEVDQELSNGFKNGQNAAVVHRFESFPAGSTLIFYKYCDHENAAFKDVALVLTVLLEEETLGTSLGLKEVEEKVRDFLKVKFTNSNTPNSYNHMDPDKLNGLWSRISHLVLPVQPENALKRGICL

[20] = molecular target: Alpha-bungarotoxin (Bungarus multicinctus) (UniProt P60615); assay: alpha-bungarotoxin binders on microarray, profiling panel, artefact control for SMM control protein annotation, biochemical, small-molecule microarray, Alexa647 label, 635/667 nm fluorescence (AID 1117); conditions: alpha-BTX-A647 binding fluorescence, higher = more signal
Chain of Alpha-bungarotoxin (Bungarus multicinctus) (P60615 whole entry, looked up): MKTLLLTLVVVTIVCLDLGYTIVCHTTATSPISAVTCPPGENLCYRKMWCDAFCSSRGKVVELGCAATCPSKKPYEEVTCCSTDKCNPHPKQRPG

| Compound | composite z-score [1] | composite z-score [2] | composite z-score [3] | z-score [4] | composite z-score [5] | composite z-score [6] | composite z-score [7] | composite z-score [8] | composite z-score [9] | composite z-score [10] | composite z-score [11] | z-score [12] | composite z-score [13] | composite z-score [14] | composite z-score [15] | composite z-score [16] | composite z-score [17] | composite z-score [18] | composite z-score [19] | composite z-score [20] |
| --- | --- | --- | --- | --- | --- | --- | --- | --- | --- | --- | --- | --- | --- | --- | --- | --- | --- | --- | --- | --- |
| CC(C)C[C@@H]1NC(=O)[C@H]2C[C@@H](C(=O)NCCCC[N+](C)(C)C)[C@@H](c3cccc(OCCO)c3)N2C1=O | 0.812 | 0.0877 | -0.409 | -1.02 (inactive) | 0.756 | -0.285 | 0.0727 | 0.965 | 1.23 | -0.125 | -1.55 | -1.48 | 0.673 | -0.144 | 0.75 | -0.148 | -0.0722 | 0.327 | 1.19 | -0.491 |
| COc1ccc(C#Cc2ccc3c(c2)[C@]2(C(=O)N3)[C@H](c3ccc(O)cc3)N3[C@H](c4ccccc4)[C@H](c4ccccc4)OC(=O)[C@H]3[C@@H]2C(=O)N2CCN(c3ncccn3)CC2)cc1 | 0.595 | 0.762 | 0.657 | -0.835 (inactive) | 0.388 | 0.424 | 0.0077 | 0.219 | -0.0775 | 0.0381 | 0.778 | -1.15 | -0.0042 | 1.95 | 0.707 | 0.0236 | 0.842 | 0.353 | 1.28 | 1.75 |
| COc1ccc(C(=O)Nc2cccc(CN3C(=O)[C@@]4(O[C@@H](CCO)[C@H]([Si](C)(C)c5ccc(OC)cc5)[C@H]4C)c4ccccc43)c2)cc1 | 0.775 | 0.481 | 0.666 | 1.92 (inactive) | 0.0414 | 0.2 | -0.121 | 0.131 | 0.19 | 1.49 | 0.721 | -5.15 | -0.0057 | 1.08 | 1.03 | -0.0721 | -0.0146 | 0.0043 | 0.0777 | 0.689 |
| CCOC(=O)C[C@H]1[C@H](OC(=O)c2ccc(C(=O)c3ccccc3)cc2)[C@@H](NC(=O)Cc2ccc(OC)cc2)c2cc(OCCCO)ccc2N1C(=O)Cc1ccc(OC)cc1 | 0.276 | 0.676 | 0.949 | -1.52 (inactive) | 0.371 | 0.283 | -0.137 | 0.321 | -0.177 | 0.962 | 1.06 | -1.06 | 0.39 | 1.31 | 0.655 | -0.0643 | -0.156 | 1.1 | 0.743 | 0.978 |
| [N-]=[N+]=Nc1ccccc1[C@H]1OC(c2ccc(OCCCO)cc2)=N[C@@]1(Cc1ccccc1)C(N)=O | 0.929 | 1.46 | 1.23 | -1.86 (inactive) | 1.09 | 1.28 | 0.13 | 1.09 | 0.0868 | 1.43 | 1.33 | -0.742 | 0.172 | 2.26 | 1.12 | 0.0998 | 1.03 | 0.489 | 1.12 | 3.09 |
| Cc1ccc(N2C(=O)c3ccccc3[C@](C)(C(=O)NCC(F)(F)F)[C@@H]2c2ccc(CO)cc2)nc1 | 0.919 | 0.421 | 0.949 | 0.21 (inactive) | -0.975 | -1.29 | -1.27 | -1.82 | -1.15 | -0.528 | -2.53 | 0.208 | -1.47 | -0.538 | 0.733 | -0.132 | -0.291 | -0.136 | -0.438 | -1.58 |
| C=CCC(OC(C)=O)[C@@H]1[C@@H](N(Cc2ccc(-c3cccc(C(F)(F)F)c3)o2)C(=O)c2ccc(-c3ccccc3)cc2)c2cc(OCCCO)ccc2N1C(=O)Cc1ccc(OC)cc1 (stereo not given in full) | -0.0081 | 0.109 | 0.796 | -1.07 (inactive) | -0.0385 | -0.661 | -0.574 | -0.201 | -0.361 | 1.44 | -0.0271 | -0.169 | -0.236 | -1.05 | 0.897 | -0.104 | -0.0931 | -0.0086 | -0.0085 | 0.497 |
| CC(C)(C)OC(=O)CC[C@@]1(C(=O)NCc2ccccc2)N=C(c2ccc(OCCCO)cc2)O[C@@H]1c1ccccc1CN=[N+]=[N-] | 1.08 | 1.06 | 0.997 | 0.014 (inactive) | 1.16 | 1.3 | 0.0887 | 0.622 | 0.11 | 0.664 | -0.179 | -2.28 | 0.0022 | 1.61 | 0.605 | 0.164 | -0.0446 | 0.799 | 0.487 | 1.55 |
| COc1ccc([Si](C)(C)[C@@H]2[C@@H](CC(=O)N3CCC[C@H]3CO)O[C@]3(C(=O)N(Cc4ccc(I)cc4)c4ccccc43)[C@H]2C)cc1 | 0.648 | -0.0319 | 0.0052 | -1.62 (inactive) | 0.637 | 1.29 | 0.743 | 1.23 | 1.13 | 0.752 | 0.152 | -2.22 | 0.46 | 1.51 | 1.15 | -0.165 | 0.0611 | 0.201 | 0.252 | 1.31 |
| C=C(CCCC)/C(=C/C[C@H](OC(=O)c1ccncc1)c1ccc(CO)o1)c1cnc2ccccc2c1 | 1.14 | 0.248 | -0.0775 | -0.964 (inactive) | 1.09 | 1.19 | 0.474 | 1.46 | 0.823 | 1.46 | 0.229 | -1.89 | 0.429 | 0.697 | 0.244 | -0.0236 | 0.0898 | 0.995 | 0.731 | 1.8 |
| CN(C)CCCC[C@@H]1NC(=O)[C@@H]2C[C@H](C(=O)NCCCCCNC(=O)CS)[C@H](c3cccc(OCCO)c3)N2C1=O | 1.72 | -0.08 | -0.305 | -3.22 (inactive) | 0.551 | 0.684 | 0.35 | 0.356 | 1.08 | 0.995 | -0.0825 | 1.94 | 1 | 0.497 | 0.843 | -0.034 | 0.213 | -0.255 | -0.304 | 0.4 |
